Bioassay records deposited in PubChem by National Center for Advancing Translational Sciences (NCATS).
An excerpt weighted towards active compounds, which were near 2.8% of everything screened.
IP6K1 inh = inhibitors of human IP6K1 | Q92551 | IP6K1 kinase, ADP-Glo luminescence, 2 h; active compounds read low | activity change, % (series mostly up to about 58 µM) | 140,000 tested, 0.81% active | AID 1645851; in the data active = activity change below about -25%; note: % is set by controls: 0 for no effect and ±100 for the full control effect
Target sequence (Q92551 whole entry, looked up): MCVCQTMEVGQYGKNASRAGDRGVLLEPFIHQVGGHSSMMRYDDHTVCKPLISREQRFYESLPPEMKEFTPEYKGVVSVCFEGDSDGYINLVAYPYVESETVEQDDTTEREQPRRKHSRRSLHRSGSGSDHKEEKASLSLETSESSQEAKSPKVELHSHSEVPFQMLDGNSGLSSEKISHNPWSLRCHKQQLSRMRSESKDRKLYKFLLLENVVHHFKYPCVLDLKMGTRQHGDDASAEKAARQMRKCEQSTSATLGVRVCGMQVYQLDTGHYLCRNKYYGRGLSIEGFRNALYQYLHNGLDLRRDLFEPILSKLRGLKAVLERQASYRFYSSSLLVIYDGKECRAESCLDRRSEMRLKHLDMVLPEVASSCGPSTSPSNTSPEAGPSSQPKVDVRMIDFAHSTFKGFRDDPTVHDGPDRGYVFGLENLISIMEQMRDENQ
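ADP-Glo luminescence measures ADP made by human IP6K1 during a 2 h RT reaction with ATP/IP6 (mix at 1.3 mM/130 uM); top library doses 57.5 and 19.1 uM final.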
KDM5B inh = KDM5B demethylase inhibition. Q9UGL1. KDM5B demethylase, FDH-coupled NADH fluorescence (FDH is formaldehyde dehydrogenase). Potency, µM (titrated, usually from 57.7 µM), usual class: inhibitors. 220,000 tested, 2.6% active; note: potency is the fitted concentration of half-maximal effect; 0% is about no effect; nearly all actives have a fitted effect of over 70% in size
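Measured: NADH fluorescence change, 30 min, RT. System: KDM5BΔAP 200 nM final, H3K4me3 peptide, α-KG, Fe(II), ascorbate, NAD⁺ plus FDH, pH 7.5 HEPES. Compounds: titrated, 10 min pre-incubation with enzyme.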
SNCA viab count = counter-screen for SNCA expression inhibitors: cell viability; HEK-293-SNCA-luc viability, GF-AFC fluorescence, 24 h; Potency, µM (titrated, usually from 57.1 µM), for inactives: at the highest dose activity change, negative = cytotoxicity, hits mostly cytotoxic; 150,000 tested, 0.12% active; AID 1671193;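 note: potency is the fitted concentration of half-maximal effect; 0% = DMSO-treated cells and -100% = medium-only wells without cells; nearly all actives have a fitted effect of over 30% in size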
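HEK-293-SNCA-luc cells (1500/well) plated 24 h, then exposed 24 h to a dilution series; GF-AFC added 30 min at 37C, fluorescence 405/540 nm; normalised to medium-only and DMSO wells, Hill fit.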
SNCA expr inhib = inhibitors of alpha-synuclein (SNCA) gene expression; HEK-293 SNCA-luciferase knock-in, luminescence, 24 h; Potency, µM (titrated, usually from 57.2 µM), inactives show at the highest dose activity change, negative = inhibition, actives largely listed as inhibitors; 140,000 tested, 0.17% active;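 note: potency is the fitted concentration of half-maximal effect; plate controls were DMSO cells for no effect and cell-free wells for full effect; nearly all actives have a fitted effect of over 45% in size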
Starred values were filed as active, the others as inactive; i = inactive; ? = inconclusive; nt = no result shown; [ ] = remark or other dose. Unless noted, calls come from the whole dose curve; as a rule, active = well fitted curve in the direction sought with a large enough effect; inconclusive = small, poorly fitted or top-dose-only effect, or another doubt; inactive = no such curve, though single readings can be large; an effect the other way counts as inactive or inconclusive.

SMILES	IP6K1 inh	KDM5B inh	SNCA viab count	SNCA expr inhib
O=C(NCCc1ccc(Cl)cc1)c1nc(-c2ccccc2)c2ccccn12	9.2	28.2µM*	6.6%	-11.4%
Cc1cc2c(-c3cccc(CO)c3)nc(-c3c(C)noc3C)cc2[nH]1	-23.6	i	-18.2%[87.6 µM]	69.5%[87.6 µM]
COc1ccc(C(=O)N2C[C@@H](F)[C@@H](OCc3nc4ccccc4o3)C2)cc1	0.7	i	-12.0%[87.6 µM]	-11.8%[87.6 µM]
O=C(COc1ccccc1)N1CCC2(CC1)CN(c1ncccn1)CC2CO (configuration not stated)	6.2	22.4µM*	-5.2%	-13.9%
CCOCCNC(=O)C1(c2ccc(Cl)cc2)CCOCC1	17.0	nt	nt	nt
CCc1noc(-c2cccn3c(CNC(=O)C4CCC4)nnc23)n1	-2.3	25.1µM*	3.4%	0.9%
Cc1cc(C)n(Cc2ccc(C(=O)NCC3Cn4cccc4CN3Cc3ccccc3)o2)n1 (configuration not stated)	-17.9	31.6µM*	3.7%	6.2%
CCc1cc(=O)oc2cc(OCC(=O)NCc3cccnc3)c(Cl)cc12	nt	i	nt	nt
CCn1nc(C)c(CCN(C)C(=O)C2CCN(c3cnn(Cc4ccccc4)c(=O)c3)C2)c1C (configuration not stated)	-6.1	nt	-2.0%	-1.8%
CC1(C(=O)NCCCn2ccnc2)CCc2cnc(NCc3ccccc3)nc21 (configuration not stated)	1.6	39.8µM*	-5.6%[87.6 µM]	?
COc1ccc(-c2cc3c(=O)n(CCNC(=O)Cc4cccs4)ccn3n2)cc1	4.5	?	-8.3%	5.0%
O=C(O)C[C@@H]1CCN(S(=O)(=O)c2ccccc2)C[C@@H]1CCN1CCN(c2cccc(C(F)(F)F)c2)CC1	2.4	i	-0.8%	5.8%
c1cncc(CN2CCc3c(sc4ncnc(N5CCOCC5)c34)C2)c1	-3.6	?	-6.8%	-25.7%
CCN1CCN(CCNC(=O)c2cccc3c2CCN3C(=O)Nc2ccc(C)cc2)CC1	6.3	i	-6.6%	12.6µM*
Cc1ccc2nc(SCc3nc(-c4ccc(Cl)cc4)no3)[nH]c2c1	30.1	i	-9.1%	22.4µM*
CN(C)c1ccc(C(=C2C=CC(=[N+](C)C)C=C2)c2ccc(N(C)C)cc2)cc1	-57.6*	nt	?	?
CCC1(N2CCN(S(=O)(=O)c3ccccc3Cl)CC2)CCN(S(C)(=O)=O)C1 (configuration not stated)	6.0	i	12.2%	-19.1%
O=C(NCCc1ccccc1F)c1ccncc1	nt	i	nt	nt
O=C(N[C@H]1CCN2C(=O)c3cc(-c4ccc(Cl)cc4)ccc3NC(=O)[C@H]12)C1CCCC1	5.1	25.1µM*	1.9%	53.5%
COCCN1C(=O)c2ccccc2C(C(=O)NCc2ccc(Cl)cc2)C12CCCC2 (configuration not stated)	-5.2	25.1µM*	-2.7%	-0.7%
COc1ncccc1-c1cc2c(nc1OC)nc(CCc1ccccc1)n2C	9.9	?	-21.3%[87.6 µM]	-19.7%[87.6 µM]
COCCN1C(=O)CS(=O)C12CCN(C(=O)c1cccc3[nH]ccc13)CC2 (configuration not stated)	7.6	28.2µM*	7.7%	13.7%
Cc1cc(-c2nc(-c3c(C)noc3C)cc3c2cc(C)n3CCN(C)C)ccn1	-6.7	35.5µM*	-3.6%[87.6 µM]	20.2%[87.6 µM]
O=C(O)COCCN1CCN(C(c2ccccc2)c2ccc(Cl)cc2)CC1 (configuration not stated)	9.6	nt	-2.8%	-12.2%
CCn1ncc(N2CCC(NC(=O)c3cccc(N(C)C)c3)CC2)cc1=O	22.4	i	-14.7%	97.1%
SMILES	IP6K1 inh	KDM5B inh	SNCA viab count	SNCA expr inhib
Cc1cccc(CNc2ncncc2-c2nc(-c3ccccc3)no2)c1	-1.2	?	3.6%	5.5%
CCOc1ccc(C2Cn3nnc(-c4nc(-c5ccccc5)no4)c3CO2)cc1 (configuration not stated)	1.9	28.2µM*	5.8%	80.1%
COCc1nc2nc(-c3ccccc3)c(-c3cccc([S+](C)(=O)[O-])c3)cc2n1C	8.6	?	4.5%[87.6 µM]	48.0%[87.6 µM]
O=C(c1cccc2[nH]ccc12)N1CC[C@@H]2COCCN(Cc3ccncc3)[C@@H]2C1	0.0	28.2µM*	-2.8%	-16.3%
Cc1ccc(S(=O)(=O)c2nnn3c2nc(N2CCOCC2)c2ccccc23)cc1C	15.0	79.4µM*	5.8%	4.4%
O=C(c1ccc2c(c1)OCO2)N1CCC(n2cc(-c3nc(-c4ccccc4)no3)nn2)C1 (configuration not stated)	-10.6	i	-2.9%	31.5%
CCc1ccc([S+](=O)([O-])c2nnn3c2nc(NCc2ccncc2)c2ccccc23)cc1	21.7	50.1µM*	-27.3%	17.0%
Cc1oc(C(O)c2ccccc2F)nc1C(=O)Nc1ccc(C(N)=O)cc1 (configuration not stated)	-5.0	i	4.6%[87.6 µM]	24.9%[87.6 µM]
N#C/C(=C/c1cc(Br)ccc1OCc1ccccc1C#N)c1ccc(F)cc1	nt	i	nt	nt
COc1ccc2[nH]c3c(c2c1)CCNC31CCN(C(=O)C2CCOCC2)CC1	18.8	22.4µM*	-3.7%[12.5 µM]	-7.8%
Cc1cccc(C(=O)N2C[C@@H](Oc3cccnc3)C[C@H]2C(=O)N2CCOCC2)c1	4.9	i	2.9%	47.4%
COCCNC(=O)c1cc(-c2cnn(Cc3ccccc3)c2)cc2ncn(C)c12	10.0	35.5µM*	2.1%[87.6 µM]	-1.1%[87.6 µM]
Cn1nc(C(=O)NCC(=O)N2CCCCCNC(=O)CC2c2ccccc2)c2ccccc21 (configuration not stated)	-13.3	28.2µM*	2.6%	-2.8%
CCC(c1cccs1)N1C(=O)[C@H]2CN(CCC(C)C)C[C@H]2C1=O (some centres not stated)	1.0	i	?	3.55µM*
CCCC(C)NC(=O)COC(=O)CCS(=O)(=O)c1ccc(C)cc1 (configuration not stated)	nt	i	nt	nt
CN(C)CC(=O)NC(=O)NCc1ccccc1	nt	i	nt	nt
CC(=O)N1CCCC2(C1)CN(C)c1ccc(C(=O)NCC(F)(F)F)cc12 (configuration not stated)	2.6	?	6.4%[87.6 µM]	6.4%[87.6 µM]
CC1(CNc2ccccc2)COc2ccc(C(=O)NCCN3CCOCC3)cc2N1 (configuration not stated)	-2.2	i	13.4%[87.6 µM]	-18.1%[87.6 µM]
O=C1Nc2ccc(-c3ccccc3)cc2C(=O)N2CC[C@H](NS(=O)(=O)c3cccs3)[C@@H]12	-5.9	i	1.0%	?
Cc1ccc(C)c(N2CCN(C(=O)C3CCCN(c4nnc(-n5cccc5)s4)C3)CC2)c1 (configuration not stated)	nt	i	nt	nt
CN(C)c1nc(NC2CCC(NCCc3ccc(Br)cc3OC(F)(F)F)CC2)nc2ccccc12 (configuration not stated)	-6.2	nt	?	nt
Cc1cnc(N2CC3CCC(C2)N3CC(F)(F)F)s1	-8.2	56.2µM*	-4.7%	-9.2%
